Results filed as inconclusive are left out. Active and inactive are the calls of the source. Unless noted, the call rests on the fitted dose curve; in most records, active means well fitted curve in the direction sought with a large enough effect; inconclusive means small, poorly fitted or top-dose-only effect, or another doubt; inactive means no such curve, though single readings can be large; an effect the other way counts as inactive or inconclusive.
Columns and labels:
[1] = Quantitative High-Throughput drug screen in 47 multiple myeloma cell lines against the NCATS MIPE library collection: KMS11_JCRBsus cell viability assay (AID 1919873); further: nearly all actives have a fitted effect of over 50% in size; further: potency means the concentration at half of the fitted maximal effect
How it was run: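 MIPE 4.0 approved/investigational drugs; 500 cells/well; 48 h 37 °C humidified 5% CO2; CTG luminescence readout; DMSO = 100%, media = 0% viability.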

[2] = qHTS drug screen for cell cycle checkpoint inhibitors in PARPi-resistant BRCA-mutant ovarian cancer cell lines. (AID 1963452; calls by dose curve); conditions: PEO1/OlaR viability, CellTiter-Glo luminescence, 96 h, stronger effect = lower value
How it was run: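 PEO1, PEO4 and PEO1/OlaR ovarian cancer cells, 600 per well, exposed 96 h at 37C to a dilution series. Viability read by CellTiter-Glo luminescence, normalized to DMSO and empty wells; activity summarized as Z-AUC.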

[3] = qHTS profiling for inhibitors of Plasmodium falciparum proliferation (AID 504749); further: nearly all actives have a fitted effect of over 60% in size; further: potency means the concentration at half of the fitted maximal effect;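 on activity, negative = inhibition: 0% = DMSO vehicle and full inhibition = artemisinin control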; conditions: P. falciparum in erythrocytes, SYBR Green DNA, 72 h
How it was run: (§1)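 Parasite proliferation within erythrocytes, 72 h exposure. Endpoint: SYBR Green I fluorescence after overnight lysis at room temperature. Controls: 0.29 uM artemisinin, DMSO.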

3D7 = test: as above; conditions: P. falciparum in erythrocytes, SYBR Green DNA, 72 h; series mostly up to 28.7 µM
How it was run: as §1

7G8 = test: as above; conditions: P. falciparum in erythrocytes, SYBR Green DNA, 72 h; series mostly up to 28.7 µM
How it was run: as §1

AA1029 = test: as above; conditions: P. falciparum in erythrocytes, SYBR Green DNA, 72 h; series mostly up to 28.7 µM
How it was run: as §1

AS120 = test: as above; conditions: P. falciparum in erythrocytes, SYBR Green DNA, 72 h; series mostly up to 28.7 µM
How it was run: as §1

ATS189 = test: as above; conditions: P. falciparum in erythrocytes, SYBR Green DNA, 72 h; series mostly up to 28.7 µM
How it was run: as §1

ATS95 = test: as above; conditions: P. falciparum in erythrocytes, SYBR Green DNA, 72 h; series mostly up to 28.7 µM
How it was run: as §1

C2A = test: as above; conditions: P. falciparum in erythrocytes, SYBR Green DNA, 72 h; series mostly up to 28.7 µM
How it was run: as §1

[4] = measured here: PEO1 parental Z-AUC
[5] = at 28.7 µM (top of the series), parasite line A
[6] = at 28.7 µM (top of the series), parasite line B

NCC1(CC(=O)O)CCCCC1
Potency [1]: inactive
Z-AUC [2]: 0.463 (inactive)
Z-AUC [2, 4]: 0.917
Z-AUC ([2]; measured here: PEO4 Z-AUC): -0.172
activity, negative = inhibition ([3]; at 12.8 µM (top of the series), parasite line A): 5.08% (inactive)
activity, negative = inhibition ([3]; at 12.8 µM (top of the series), parasite line B): 1.35% (inactive)
Potency (3D7): inactive
Potency (7G8): inactive
Potency (AA1029): inactive
Potency (AS120): inactive
Potency (ATS189): inactive
Potency (ATS95): inactive
Potency (C2A): inactive

Cn1c(CCCC(=O)O)nc2cc(N(CCCl)CCCl)ccc21
Potency [1]: inactive
Z-AUC [2]: 2 (inactive)
Z-AUC [2, 4]: 1.56
Z-AUC ([2]; measured here: PEO4 Z-AUC): 2.09
activity, negative = inhibition [3, 5]: -26.2% (inactive)
activity, negative = inhibition [3, 6]: 3.04% (inactive)
Potency (3D7): inactive
Potency (AA1029): inactive
Potency (AS120): inactive
Potency (ATS189): inactive
Potency (ATS95): inactive
Potency (C2A): inactive

Cc1cccc(C)c1NC(=O)CN1CCCC1=O
Potency [1]: inactive
Z-AUC [2]: 0.64 (inactive)
Z-AUC [2, 4]: 0.59
Z-AUC ([2]; measured here: PEO4 Z-AUC): 1.08

CNCC(O)c1ccc(O)cc1 (stereo not drawn)
Potency [1]: inactive
Z-AUC [2]: -0.876 (inactive)
Z-AUC [2, 4]: -0.301
Z-AUC ([2]; measured here: PEO4 Z-AUC): -0.927

CC(O)(CS(=O)(=O)c1ccc(F)cc1)C(=O)Nc1ccc(C#N)c(C(F)(F)F)c1 (stereo not drawn)
Potency [1]: inactive

CN(C)CCN(C)CCc1ccc(Cl)c(Cl)c1
Potency [1]: inactive
Z-AUC [2]: 1.45 (inactive)
Z-AUC [2, 4]: 1.36
Z-AUC ([2]; measured here: PEO4 Z-AUC): 1.58

O=C(O)C(=O)c1cn(Cc2ccccc2)c2ccc(-c3ccc(OC(F)(F)F)cc3)cc12
Z-AUC [2]: -0.0319 (inactive)
Z-AUC [2, 4]: 0.702
Z-AUC ([2]; measured here: PEO4 Z-AUC): 0.863

C#CCN(C)[C@H](C)Cc1ccccc1
Z-AUC [2]: 0.853 (inactive)
Z-AUC [2, 4]: 0.381
Z-AUC ([2]; measured here: PEO4 Z-AUC): 0.551

C=C1C[C@@H]2[C@H](CC[C@]3(C)C(=O)CC[C@@H]23)[C@@]2(C)C=CC(=O)C=C12
Z-AUC [2]: 1.28 (inactive)
Z-AUC [2, 4]: 0.968
Z-AUC ([2]; measured here: PEO4 Z-AUC): 1.01

COc1ccc(C(CN(C)C)C2(O)CCCCC2)cc1 (stereo not drawn)
Potency [1]: inactive
activity, negative = inhibition [3, 5]: 4.2% (inactive)
activity, negative = inhibition [3, 6]: -12.5% (inactive)
Potency (3D7): inactive
Potency (7G8): inactive
Potency (AA1029): inactive
Potency (AS120): inactive
Potency (ATS189): inactive
Potency (ATS95): inactive
Potency (C2A): inactive

COC[C@H]1OC(=O)c2coc3c2[C@@]1(C)C1=C(C3=O)C2CCC(=O)[C@@]2(C)C[C@H]1OC(C)=O (stereo partly drawn)
Potency [1]: 13.2 µM (active)
Z-AUC [2]: 0.865 (inactive)
Z-AUC [2, 4]: 0.666
Z-AUC ([2]; measured here: PEO4 Z-AUC): 0.563

C[C@@H]1O[C@@H](O[C@H]2C[C@@H](O)[C@]3(CO)[C@H]4[C@H](O)C[C@]5(C)[C@@H](C6=CC(=O)OC6)CC[C@]5(O)[C@@H]4CC[C@]3(O)C2)[C@H](O)[C@H](O)[C@H]1O
Potency [1]: 0.0935 µM (active)
Z-AUC [2]: -1.08 (inactive)
Z-AUC [2, 4]: -2.2
Z-AUC ([2]; measured here: PEO4 Z-AUC): -1.63

COc1ccc(C(=O)c2c(C)n(CCN3CCOCC3)c3ccccc23)cc1
Potency [1]: inactive
Z-AUC [2]: 0.0561 (inactive)
Z-AUC [2, 4]: -0.45
Z-AUC ([2]; measured here: PEO4 Z-AUC): -1.01
activity, negative = inhibition [3, 5]: -0.832% (inactive)
activity, negative = inhibition [3, 6]: 8.06% (inactive)
Potency (3D7): inactive
Potency (7G8): 12.6 µM (active)
Potency (AA1029): inactive
Potency (AS120): inactive
Potency (ATS189): inactive
Potency (ATS95): inactive
Potency (C2A): inactive

— PubChem BioAssay (NCATS)
